These results are taken from PubChem BioAssay (EPA / NIEHS).

In test [1] the target is human Matrix Metalloproteinase-9 (MMP9), MMP9 (gene 4318) (UniProt P14780). The experiment in a line: NVS_ENZ_hMMP9: NovaScreen (NVS) Enzymatic Assay for human Matrix Metalloproteinase-9 (MMP9) (AID 2283190).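 Also: cell-free recombinant MMP9 protease activity read by fluorescent substrate signal; active means inhibition seen as loss of fluorescence signal versus DMSO.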 In outline: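 Screening concentration 25 uM, duplicate wells, then dose series for confirmation. Cell-free enzymatic reaction measured by fluorescence intensity 1 h post-dosing; decreased signal versus DMSO taken as activity.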
Sequence of human Matrix Metalloproteinase-9 (MMP9), MMP9 (gene 4318) (P14780 whole entry, looked up): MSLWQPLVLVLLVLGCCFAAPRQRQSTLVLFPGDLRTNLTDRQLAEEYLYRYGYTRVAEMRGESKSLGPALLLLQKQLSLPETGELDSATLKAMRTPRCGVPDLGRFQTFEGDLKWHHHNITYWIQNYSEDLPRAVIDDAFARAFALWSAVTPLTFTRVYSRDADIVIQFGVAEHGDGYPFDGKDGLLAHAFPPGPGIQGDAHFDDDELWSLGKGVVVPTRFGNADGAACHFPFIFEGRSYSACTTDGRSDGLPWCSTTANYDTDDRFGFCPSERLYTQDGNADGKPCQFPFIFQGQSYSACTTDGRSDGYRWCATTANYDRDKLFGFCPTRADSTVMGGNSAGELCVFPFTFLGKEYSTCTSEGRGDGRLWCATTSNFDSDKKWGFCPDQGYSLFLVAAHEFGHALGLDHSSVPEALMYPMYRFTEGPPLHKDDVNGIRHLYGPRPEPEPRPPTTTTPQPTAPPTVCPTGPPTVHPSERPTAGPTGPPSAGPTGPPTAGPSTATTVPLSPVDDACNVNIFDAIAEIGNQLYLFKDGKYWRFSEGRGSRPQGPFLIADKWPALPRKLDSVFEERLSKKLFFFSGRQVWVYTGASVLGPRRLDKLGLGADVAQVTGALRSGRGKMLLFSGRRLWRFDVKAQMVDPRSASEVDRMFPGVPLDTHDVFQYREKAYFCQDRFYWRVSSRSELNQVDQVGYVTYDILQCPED

Test [2] has as its target human Phosphodiesterase 5 (PDE5), PDE5A (gene 8654) (UniProt O76074). The experiment in a line: NVS_ENZ_hPDE5: NovaScreen (NVS) Enzymatic Assay for human Phosphodiesterase 5 (PDE5) (AID 2283194). In outline: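 Screening began in duplicate at 25 uM, with actives taken into concentration-response. Enzyme activity of recombinant PDE5 toward its substrate was measured at 1 h by fluorescence mobility-shift detection, relative to DMSO controls.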

The target of test [3] is Tyrosine-protein phosphatase non-receptor type 11 (Homo sapiens) (UniProt Q06124). The experiment in a line: NVS_ENZ_hPTPN11: NovaScreen (NVS) Enzymatic Assay for human Protein Tyrosine Phosphatase Non-receptor Type 11 (PTPN11) (AID 2283202). The method in brief: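 Compounds first tested in duplicate at 25 uM; those reaching ~30% inhibition rerun in singleton concentration-response, top 50 uM. Phosphatase activity measured after 0.5 h by fluorescence with mobility-shift separation, relative to DMSO.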

The target in test [4] is Serine/threonine-protein phosphatase PP1-alpha catalytic subunit (Homo sapiens) (UniProt P62136). The experiment in a line: NVS_ENZ_hPPP1CA: NovaScreen (NVS) Enzymatic Assay for human Protein Phosphatase 1 Aatalytic subunit Alpha (PPP1CA) (AID 2283200). The method in brief:
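Chemicals were first screened in duplicate at 25 uM, and those passing threshold (e.g. 30% inhibition) were run as concentration series to 50 uM. Cell-free recombinant protein, 1.33 h read, fluorescent substrate/product mobility-shift detection, normalised to DMSO.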

Test [5] addresses human Matrix Metalloproteinase-2 (MMP2), MMP2 (gene 4313) (UniProt P08253). The experiment in a line: NVS_ENZ_hMMP2: NovaScreen (NVS) Enzymatic Assay for human Matrix Metalloproteinase-2 (MMP2) (AID 2283184). The method in brief:
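Compounds first screened in duplicate at a single 25 uM, with actives followed up in concentration series. Recombinant human MMP2 cleaves a fluorogenic substrate; fluorescence taken at 1 h, inhibition fitted relative to DMSO.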

The target in test [6] is human Phosphodiesterase 4A1 (PDE4A1), PDE4A (gene 5141) (UniProt P27815). Description: NVS_ENZ_hPDE4A1: NovaScreen (NVS) Enzymatic Assay for human Phosphodiesterase 4A1 (PDE4A1) (AID 2283191). In outline:
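Fluorescent substrate turnover by recombinant PDE4A1 read after 1 h by mobility-shift separation. Primary duplicate screen at 25 uM; hits retested in concentration series with a 50 uM maximum, relative to DMSO.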

Test [7] addresses human Protein Tyrosine Phosphatase Non-receptor Type 1 (PTPN1), PTPN1 (gene 5770) (UniProt P18031). The experiment in a line: NVS_ENZ_hPTPN1: NovaScreen (NVS) Enzymatic Assay for human Protein Tyrosine Phosphatase Non-receptor Type 1 (PTPN1) (AID 2283201). The method in brief:
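Chemicals were first tested in duplicate at 25 uM, and those passing threshold went on to singleton concentration series topping at 50 uM. Recombinant enzyme, specific substrate, product separated by mobility shift, fluorescence read at 1.33 h; activity loss relative to DMSO.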

The target in test [8] is human Matrix Metalloproteinase-1 (MMP1), MMP1 (gene 4312) (UniProt P03956). The experiment in a line: NVS_ENZ_hMMP1: NovaScreen (NVS) Enzymatic Assay for human Matrix Metalloproteinase-1 (MMP1) (AID 2283181). The method in brief: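 Cell-free fluorescent substrate assay of human MMP1, read after 1 h. A single 25 uM duplicate screen was followed by concentration series to a maximum of 50 uM for actives meeting threshold; inhibition analysed against DMSO baseline.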
Sequence of human Matrix Metalloproteinase-1 (MMP1), MMP1 (gene 4312) (P03956 whole entry, looked up): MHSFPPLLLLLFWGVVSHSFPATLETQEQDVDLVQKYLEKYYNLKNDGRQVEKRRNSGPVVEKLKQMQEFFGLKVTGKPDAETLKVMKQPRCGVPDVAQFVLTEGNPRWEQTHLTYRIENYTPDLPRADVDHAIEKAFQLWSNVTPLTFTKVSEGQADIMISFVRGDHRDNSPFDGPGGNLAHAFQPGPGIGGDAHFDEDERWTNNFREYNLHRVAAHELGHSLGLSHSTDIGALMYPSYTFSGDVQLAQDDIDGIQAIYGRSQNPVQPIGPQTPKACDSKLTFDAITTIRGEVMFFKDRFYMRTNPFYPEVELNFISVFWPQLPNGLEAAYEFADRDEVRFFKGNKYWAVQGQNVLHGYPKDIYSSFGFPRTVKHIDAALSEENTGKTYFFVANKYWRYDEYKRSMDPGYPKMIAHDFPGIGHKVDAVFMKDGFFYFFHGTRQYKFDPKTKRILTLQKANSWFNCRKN

Test [9] has as its target cAMP-dependent protein kinase catalytic subunit alpha (Homo sapiens) (UniProt P17612). Description: NVS_ENZ_hPKA: NovaScreen (NVS) Enzymatic Assay for human Protein Kinase A (PKA) (AID 2283192). The method in brief: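 Cell-free kinase activity read by fluorescence after mobility-shift separation of substrate and product, 1 h post-dosing. Single-concentration duplicate screen (25 uM) preceded singleton concentration series (top 50 uM); loss of signal versus DMSO.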

A further test concerns the target PPP2CA (gene 5515) (UniProt P67775). Description: NVS_ENZ_hPPP2CA: NovaScreen (NVS) Enzymatic Assay for human Protein Phosphatase 2 Aatalytic subunit Alpha (PPP2CA) (AID 2283199). In outline: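 Cell-free phosphatase activity: fluorescent substrate turnover by recombinant human enzyme, resolved by mobility shift at 1.33 h. Compounds passing the 25 uM duplicate primary screen were rerun in singleton series with a 50 uM top concentration.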

The target of test [10] is Collagenase 3 (Homo sapiens) (UniProt P45452). The experiment in a line: NVS_ENZ_hMMP13: NovaScreen (NVS) Enzymatic Assay for human Matrix Metalloproteinase-13 (MMP13) (AID 2283182). In outline: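 Recombinant MMP13 cleaving fluorescent substrate, cell-free, measured 1 h after dosing. Primary duplicate screen at 25 uM; actives tested in concentration-response up to 50 uM; loss of signal relative to DMSO.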

Test [11] concerns the target human Matrix Metalloproteinase-3 (MMP3), MMP3 (gene 4314) (UniProt P08254). The experiment in a line: NVS_ENZ_hMMP3: NovaScreen (NVS) Enzymatic Assay for human Matrix Metalloproteinase-3 (MMP3) (AID 2283185). In outline:
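Fluorescent substrate turnover by recombinant MMP3 read after 1 h, signal loss scored against DMSO. Compounds first run in duplicate at 25 uM single dose, then actives confirmed by concentration series.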

The target of test [12] is human Phosphoinositide 3-kinase alpha (PI3Ka), PIK3CA (gene 5290) (UniProt P42336). The experiment in a line: NVS_ENZ_hPI3Ka: NovaScreen (NVS) Enzymatic Assay for human Phosphoinositide 3-kinase alpha (PI3Ka) (AID 2283196). In outline: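 Duplicate single-point screen (25 uM), then singleton dose-response (max 50 uM) for compounds meeting the threshold. Cell-free kinase reaction, 1 h; fluorescent mobility-shift readout.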
Sequence of human Phosphoinositide 3-kinase alpha (PI3Ka), PIK3CA (gene 5290) (P42336 whole entry, looked up): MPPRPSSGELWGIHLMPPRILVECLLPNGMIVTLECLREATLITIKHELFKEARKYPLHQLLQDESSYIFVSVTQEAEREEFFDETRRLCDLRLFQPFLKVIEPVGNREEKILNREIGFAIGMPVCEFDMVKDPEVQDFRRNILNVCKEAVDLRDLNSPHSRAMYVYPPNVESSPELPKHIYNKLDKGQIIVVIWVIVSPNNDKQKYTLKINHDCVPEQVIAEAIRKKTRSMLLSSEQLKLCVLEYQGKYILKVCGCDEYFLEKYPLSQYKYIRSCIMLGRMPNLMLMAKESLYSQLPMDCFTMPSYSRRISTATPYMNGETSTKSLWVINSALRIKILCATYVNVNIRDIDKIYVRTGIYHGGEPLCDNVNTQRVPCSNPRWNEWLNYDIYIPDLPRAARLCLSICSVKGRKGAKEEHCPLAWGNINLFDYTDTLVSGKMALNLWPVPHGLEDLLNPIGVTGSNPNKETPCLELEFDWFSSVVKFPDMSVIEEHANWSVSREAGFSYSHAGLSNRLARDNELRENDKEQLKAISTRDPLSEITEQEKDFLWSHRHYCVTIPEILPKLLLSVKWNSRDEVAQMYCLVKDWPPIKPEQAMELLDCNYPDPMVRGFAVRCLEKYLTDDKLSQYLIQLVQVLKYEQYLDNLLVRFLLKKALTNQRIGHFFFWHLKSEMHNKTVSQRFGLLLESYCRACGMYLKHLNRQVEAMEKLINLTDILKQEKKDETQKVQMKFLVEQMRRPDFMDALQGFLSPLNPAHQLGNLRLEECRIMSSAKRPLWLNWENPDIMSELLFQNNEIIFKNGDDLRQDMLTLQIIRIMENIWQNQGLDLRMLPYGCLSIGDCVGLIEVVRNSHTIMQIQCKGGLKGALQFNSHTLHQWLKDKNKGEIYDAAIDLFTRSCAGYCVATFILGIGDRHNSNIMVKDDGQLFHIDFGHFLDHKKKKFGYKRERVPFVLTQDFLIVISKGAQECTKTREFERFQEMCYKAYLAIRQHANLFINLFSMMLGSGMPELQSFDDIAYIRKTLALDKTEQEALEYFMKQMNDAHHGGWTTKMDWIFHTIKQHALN

In test [13] the target is human MET Proto-Oncogene, Receptor Tyrosine Kinase (MET), MET (gene 4233) (UniProt P08581). Description: NVS_ENZ_hMet: NovaScreen (NVS) Enzymatic Assay for human MET Proto-Oncogene, Receptor Tyrosine Kinase (MET) (AID 2283180). In outline:
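Hits from a 25 uM duplicate screen were retested in concentration series up to 50 uM. Enzyme activity was measured by fluorescence after electrophoretic separation of product from substrate, 1 h after compound addition, relative to DMSO.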

The target of test [14] is human Matrix Metalloproteinase-7 (MMP7), MMP7 (gene 4316) (UniProt P09237). Description: NVS_ENZ_hMMP7: NovaScreen (NVS) Enzymatic Assay for human Matrix Metalloproteinase-7 (MMP7) (AID 2283183). In outline: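 Compounds first tested at 25 uM in duplicate, then at up to 50 uM in concentration series if active. Protease activity measured by fluorescence intensity 1 h after dosing, with fitting relative to DMSO.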
Sequence of human Matrix Metalloproteinase-7 (MMP7), MMP7 (gene 4316) (P09237 whole entry, looked up): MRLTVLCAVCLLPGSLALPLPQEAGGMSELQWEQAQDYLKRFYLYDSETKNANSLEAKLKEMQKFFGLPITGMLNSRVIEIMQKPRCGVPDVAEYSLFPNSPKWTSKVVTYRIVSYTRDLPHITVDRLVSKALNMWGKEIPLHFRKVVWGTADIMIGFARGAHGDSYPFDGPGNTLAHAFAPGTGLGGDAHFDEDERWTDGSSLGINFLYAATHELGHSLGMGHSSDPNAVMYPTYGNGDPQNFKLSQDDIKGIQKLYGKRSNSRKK

Several values for one entry are separate records, joined by “and”; a condition that tells them apart may be missing. Identical values can stand only once. Records with an inconclusive call do not appear. Where a structure was tested more than once in an assay, its records may differ in their call. Activity calls are given as the source filed them. The calls were made as follows: active = hit-call score of the fitted dose curve at least 0.9, where 1 is the maximum; inconclusive = response in the unintended direction; inactive = score below 0.9.

Sequence of human Phosphodiesterase 4A1 (PDE4A1), PDE4A (gene 5141) (P27815 whole entry, looked up): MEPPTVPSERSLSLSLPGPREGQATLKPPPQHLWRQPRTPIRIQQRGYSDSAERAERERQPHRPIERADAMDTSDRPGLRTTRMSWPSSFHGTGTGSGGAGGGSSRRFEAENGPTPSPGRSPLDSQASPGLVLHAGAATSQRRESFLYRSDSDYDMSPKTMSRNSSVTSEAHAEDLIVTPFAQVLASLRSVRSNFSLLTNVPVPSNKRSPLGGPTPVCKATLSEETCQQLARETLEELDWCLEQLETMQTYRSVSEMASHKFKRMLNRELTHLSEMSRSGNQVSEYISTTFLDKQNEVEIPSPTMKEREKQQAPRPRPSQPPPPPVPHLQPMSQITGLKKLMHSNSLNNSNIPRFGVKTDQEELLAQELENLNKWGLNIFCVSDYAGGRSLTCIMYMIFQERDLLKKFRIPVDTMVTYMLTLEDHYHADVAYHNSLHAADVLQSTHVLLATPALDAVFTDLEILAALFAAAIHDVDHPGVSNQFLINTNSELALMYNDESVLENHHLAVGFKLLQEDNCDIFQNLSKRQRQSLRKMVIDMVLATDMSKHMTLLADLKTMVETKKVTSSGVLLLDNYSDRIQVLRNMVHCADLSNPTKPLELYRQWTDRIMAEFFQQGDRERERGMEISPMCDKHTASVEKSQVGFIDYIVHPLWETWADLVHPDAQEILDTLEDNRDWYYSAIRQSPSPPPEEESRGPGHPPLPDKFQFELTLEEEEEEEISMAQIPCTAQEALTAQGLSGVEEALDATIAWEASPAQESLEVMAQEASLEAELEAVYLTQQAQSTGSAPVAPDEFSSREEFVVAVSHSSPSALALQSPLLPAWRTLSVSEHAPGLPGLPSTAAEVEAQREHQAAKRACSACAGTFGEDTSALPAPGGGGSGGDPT
Sequence of human MET Proto-Oncogene, Receptor Tyrosine Kinase (MET), MET (gene 4233) (P08581 whole entry, looked up): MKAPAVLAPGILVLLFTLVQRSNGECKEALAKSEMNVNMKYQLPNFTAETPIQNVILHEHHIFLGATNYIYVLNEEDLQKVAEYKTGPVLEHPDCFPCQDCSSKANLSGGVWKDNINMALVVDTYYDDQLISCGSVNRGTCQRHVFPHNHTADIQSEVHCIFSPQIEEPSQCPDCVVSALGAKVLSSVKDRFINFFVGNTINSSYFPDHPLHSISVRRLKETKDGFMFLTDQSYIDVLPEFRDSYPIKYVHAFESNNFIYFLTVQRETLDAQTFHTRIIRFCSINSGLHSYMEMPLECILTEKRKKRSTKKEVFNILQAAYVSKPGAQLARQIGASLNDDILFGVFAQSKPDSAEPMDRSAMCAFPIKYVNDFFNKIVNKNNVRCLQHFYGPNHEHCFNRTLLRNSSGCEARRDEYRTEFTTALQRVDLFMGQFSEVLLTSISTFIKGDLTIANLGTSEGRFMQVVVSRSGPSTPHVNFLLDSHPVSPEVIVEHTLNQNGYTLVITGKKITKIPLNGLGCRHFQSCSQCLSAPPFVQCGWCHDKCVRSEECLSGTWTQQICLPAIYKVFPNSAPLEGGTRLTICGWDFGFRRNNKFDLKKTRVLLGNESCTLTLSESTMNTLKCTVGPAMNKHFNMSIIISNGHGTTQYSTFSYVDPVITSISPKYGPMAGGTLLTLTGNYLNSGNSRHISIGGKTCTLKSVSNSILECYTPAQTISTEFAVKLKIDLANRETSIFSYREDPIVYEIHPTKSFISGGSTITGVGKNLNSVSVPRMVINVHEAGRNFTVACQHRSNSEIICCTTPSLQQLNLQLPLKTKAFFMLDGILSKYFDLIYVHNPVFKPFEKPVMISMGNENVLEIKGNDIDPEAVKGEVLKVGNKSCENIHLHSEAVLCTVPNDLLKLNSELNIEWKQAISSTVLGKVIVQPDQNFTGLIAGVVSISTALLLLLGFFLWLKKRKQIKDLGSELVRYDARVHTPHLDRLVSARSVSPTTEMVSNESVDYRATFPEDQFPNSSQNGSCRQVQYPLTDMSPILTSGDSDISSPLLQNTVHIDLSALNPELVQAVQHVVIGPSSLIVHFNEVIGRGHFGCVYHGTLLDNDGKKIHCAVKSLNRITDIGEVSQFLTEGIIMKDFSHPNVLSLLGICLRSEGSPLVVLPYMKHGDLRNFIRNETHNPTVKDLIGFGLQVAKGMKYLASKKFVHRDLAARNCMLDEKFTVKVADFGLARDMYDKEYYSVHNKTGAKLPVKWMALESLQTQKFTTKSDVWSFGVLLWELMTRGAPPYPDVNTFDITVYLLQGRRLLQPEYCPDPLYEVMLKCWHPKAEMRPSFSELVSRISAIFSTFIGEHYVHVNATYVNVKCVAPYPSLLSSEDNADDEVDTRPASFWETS

Consider `CCCCNC(=O)n1c(NC(=O)OC)nc2ccccc21`, for which the result in test [1] and in test [2] was inactive. As for `CCCCOC(=O)c1ccccc1C(=O)OCCCC`, in [3], the outcome was inactive. Take `Cc1cc(Cl)ccc1OCC(=O)O`: the call in [4] was inactive. In the case of `O=C(Nc1ccccc1)Nc1ccnc(Cl)c1`, the AC50 in test [2] is 10 µM (active). In the case of `CCNc1nc(Cl)nc(NCC)n1`, in test [5], the call was inactive. The AC50 in test [6] is 8.46 µM (active). As to `COP(=S)(OC)Oc1nc(Cl)c(Cl)cc1Cl`, in [7], the call was inactive.

As to `CC(C)C1(C)N=C(c2nc3ccccc3cc2C(=O)O)NC1=O` (centres undefined), the compound was classed as inactive in [8]. In the case of `COc1nc(C)nc(NC(=O)NS(=O)(=O)c2ccccc2Cl)n1`, the result (in [9]; in the test with PPP2CA (gene 5515)) was inactive. In the case of `CO/C=C(/C(=O)OC)c1ccccc1Oc1cc(Oc2ccccc2C#N)ncn1`, the result in test [10], in test [5], in test [11], in [6] and in test [12] was inactive. Moreover, the AC50 in test [6] was 14 µM (active).

As to `CCNc1nc(Cl)nc(NC(C)C)n1`, the AC50 is 1.22 µM (active) in test [6]; 4.96 µM (active) and 8.17 µM (active) in test [2]. For `Oc1ccccc1-c1ccccc1`, the outcome in test [4] was inactive. `O=C(O)c1nc(Cl)ccc1Cl`: in test [11], the call was inactive. `COc1nc(NC(C)C)nc(NC(C)C)n1`: in test [6], the AC50 was 13.4 µM (active). As for `CN(C)C(=S)SSC(=S)N(C)C`, the result in test [13] and in test [12] was inactive.

Take `COc1nc(C)nc(NC(=O)NS(=O)(=O)c2ccccc2CCC(F)(F)F)n1`: the result in [13], in test [14] and in test [12] was inactive. For the same compound, the AC50 in [2] was 25 µM (active).

As for `C=CCC1=C(C)C(OC(=O)C2C(C=C(C)C)C2(C)C)CC1=O` (centres undefined), the AC50 is 8.92 µM (active) in test [8] and 0.793 µM (active) in test [1]. Regarding `COc1ccc(C(c2ccc(OC)cc2)C(Cl)(Cl)Cl)cc1`, the compound was called inactive in [14], in [1] and in [3]. `CCCC1COC(Cn2cncn2)(c2ccc(Cl)cc2Cl)O1` (centres undefined): in test [8], the AC50 was 6.45 µM (active).
